# A number with no mark means an inactive call. Inconclusive results are not listed. Where a call stands in place of a potency, no number is given. The source made the active and inactive calls. Unless noted, the call rests on the fitted dose curve; in most records, active means well fitted curve in the direction sought with a large enough effect; inconclusive means small, poorly fitted or top-dose-only effect, or another doubt; inactive means no such curve, though single readings can be large; an effect the other way counts as inactive or inconclusive.
# Key:
# [1] = Cell Viability - LYMP2-001 (AID 921);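 further: cells exposed to compound for 24 h at 37 °C; nearly all actives have a fitted effect of over 70% in size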; further: potency means the concentration at half of the fitted maximal effect
# Procedure, shortened: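 Steps: seed 2500 lymphoblastoid cells/well; 5 hr, 37 C; add compound; 24 hr, 37 C; CellTiter-Glo reagent, 30 min room temperature; read luminescence. Concentration-response modeled by Hill equation for AC50.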
# [2] = MultiTox-Fluor Cytotoxicity Assay - LYMP1-001 - Dead Cells (AID 946);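 further: cells exposed to compound for 16 h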; further: potency means the concentration at half of the fitted maximal effect
# Procedure, shortened: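 In this qHTS, 15 uM tetraoctylammonium bromide defined 100% and DMSO defined basal activity. Lymphoblastoid cells (LYMP1-001, 2500 per well) received compound for 16 hr at 37 C before a fluorogenic dead-cell substrate readout at 485/520 nm.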
# [3] = MultiTox-Fluor Cytotoxicity Assay - LYMP1-001 - Live Cells (AID 947)
# [4] = Confirmation and Secondary Assay for Modulators of Hemoglobin Beta Chain Splicing at IVS2 654 locus (AID 910);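 further: per-well total GFP intensity by laser scanning cytometry after 2-day treatment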
# Procedure, shortened: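 HeLa cells stably carrying EGFP interrupted by mutant beta-globin IVS2-654 intron (CMV-driven) were treated with compound for 2 days at 37C; corrected splicing was scored as total peak GFP intensity per well (488 nm excitation, 500-520 nm emission).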
# [5] = Confirmation and Secondary Assay for Modulators of Hemoglobin Beta Chain Splicing at IVS2 705 locus (AID 930);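 further: HeLa cells stably expressing the EGFP-705 splicing reporter; GFP fluorescence per well restored by corrected splicing of the IVS2-705 intron in EGFP; series mostly up to about 46 µM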
# Procedure, shortened: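 First, HeLa EGFP-705 cells are seeded at 500/well in Optimem with 2% FCS and left overnight. Next, compound or DMSO is added for 2 days. Finally wells are laser-scanned and total peak GFP intensity scored.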
# [6] = target: Pyruvate kinase (Leishmania mexicana) (UniProt Q27686); test: qHTS Validation Assay for Inhibitors of Leishmania Mexicana Pyruvate Kinase (AID 945)
# Chain of Pyruvate kinase (Leishmania mexicana) (Q27686 2-499 E452W): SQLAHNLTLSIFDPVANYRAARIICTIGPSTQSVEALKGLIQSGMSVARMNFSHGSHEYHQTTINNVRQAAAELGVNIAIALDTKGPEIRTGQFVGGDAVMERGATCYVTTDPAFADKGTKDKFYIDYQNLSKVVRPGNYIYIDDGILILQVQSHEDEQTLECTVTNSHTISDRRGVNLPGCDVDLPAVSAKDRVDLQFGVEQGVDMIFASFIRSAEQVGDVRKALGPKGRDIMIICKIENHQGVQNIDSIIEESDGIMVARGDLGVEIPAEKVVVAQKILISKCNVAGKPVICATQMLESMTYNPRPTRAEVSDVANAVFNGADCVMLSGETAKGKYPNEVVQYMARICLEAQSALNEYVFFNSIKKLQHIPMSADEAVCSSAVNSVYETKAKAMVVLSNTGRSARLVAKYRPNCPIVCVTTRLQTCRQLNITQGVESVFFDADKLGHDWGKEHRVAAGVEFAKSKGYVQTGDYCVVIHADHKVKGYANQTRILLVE
# Procedure, shortened: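 qHTS eight-point titrations against 0.2 nM LmPYK (E451W) in imidazole buffer pH 7.2 with 0.5 mM PEP, 0.1 mM ADP; 1 h, room temperature. Readout: PKLight luminescence, normalized to neutral DMSO wells.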
# [7] = qHTS Assay for Identification of Small Molecule Agonists for Hypoxia Response Element Signaling Pathway (AID 914; active means well fitted activation curve with a large enough effect in the signal ratio, with a control signal flat, not every such curve was filed as active; the % refers to the signal ratio); conditions: ME-180 (cervical carcinoma) HRE-bla reporter, beta-lactamase ratio, CoCl2, 17 h; stronger effect = higher value
# Procedure, shortened: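 Positive modulation of EC50 CoCl2-induced hypoxia response element signaling is measured in ME-180 cells with a beta-lactamase reporter. Compounds are titrated, incubation runs 17 hours, and %Activity derives from the blue/green ratio.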
# [8] = qHTS Assay for Identification of Small Molecule Agonists for Thrombopoietin (TPO) Signaling Pathway (AID 917)
# Procedure, shortened: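 Luminescence from a Glycoprotein IIb promoter–driven luciferase reporter served as read-out in murine Ba/F3 cells carrying the human TPO receptor. Cells, deprived of IL-3 overnight, received compounds with 26 pM TPO and were incubated 24 hrs at 37 C.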
# [9] = target: Muscarinic acetylcholine receptor M1 (Rattus norvegicus) (UniProt P08482); test: qHTS Assay for Antagonists of Acetylcholine Muscarinic M1 Receptor: Kinetic Measurement of Intracellular Calcium Response (AID 943);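 further: Fluo-4 calcium signal as peak divided by basal fluorescence over 4 min; series mostly up to about 35 µM; nearly all actives have a fitted effect of over 75% in size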
# Chain of Muscarinic acetylcholine receptor M1 (Rattus norvegicus) (P08482 whole entry, looked up): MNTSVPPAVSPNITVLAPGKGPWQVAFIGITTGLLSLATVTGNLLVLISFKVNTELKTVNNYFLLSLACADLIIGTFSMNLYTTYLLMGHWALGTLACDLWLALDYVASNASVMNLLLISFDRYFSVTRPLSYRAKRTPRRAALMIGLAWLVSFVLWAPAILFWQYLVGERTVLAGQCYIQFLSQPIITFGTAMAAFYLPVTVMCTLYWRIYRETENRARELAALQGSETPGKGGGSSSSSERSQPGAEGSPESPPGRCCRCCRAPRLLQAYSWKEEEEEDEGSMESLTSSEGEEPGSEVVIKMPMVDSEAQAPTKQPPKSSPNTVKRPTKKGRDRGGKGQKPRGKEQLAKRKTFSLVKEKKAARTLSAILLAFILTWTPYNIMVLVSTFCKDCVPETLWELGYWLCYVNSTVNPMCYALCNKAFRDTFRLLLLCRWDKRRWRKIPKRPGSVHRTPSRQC
# Procedure, shortened: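 Rat M1-CHO cells, 2000/well, overnight → Fluo-4 no-wash dye with probenecid, 1 h 37C → compound 10 min, room temp → basal read 6 s → carbachol EC80 (100 nM) → 4 min kinetic read; peak/basal.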
# [10] = target: Muscarinic acetylcholine receptor M1 (Rattus norvegicus) (UniProt P08482); test: qHTS Assay for Antagonists of Acetylcholine Muscarinic M1 Receptor: Measurement of IP-One Response (AID 944); further: nearly all actives have a fitted effect of over 75% in size
# Procedure, shortened: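 M1-CHO (rat), 2000 cells/well, overnight recovery; cpd 10 min; carbachol EC80 (200 nM), 30 min, HEPES buffer + 50 mM LiCl pH 7.4; IP-One HTRF, Ex 337, Em 620/665 nm.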
structure (smiles),measurement,setting,value
O=S(=O)(O)O,Potency,[1],inactive
same,Potency,[2],inactive
same,outcome,[3],inactive
CCCC(=O)Nc1ncnc2c1ncn2C1OC2COP(=O)(O)OC2C1OC(=O)CCC (configuration not stated),outcome,[4],inactive
same,outcome,[5],inactive
Nc1ccn([C@H]2CS[C@@H](CO)O2)c(=O)n1,Potency,[1],inactive
same,Potency,[2],inactive
same,outcome,[3],inactive
CCCCC/C=C\C/C=C\CCCCCCCC(=O)O,Potency,[1],inactive
same,Potency,[2],inactive
O=C(O)CN(CCN(CC(=O)O)CC(=O)O)CC(=O)O,outcome,[4],inactive
same,outcome,[5],inactive
CC(C(=O)O)c1ccc(N2Cc3ccccc3C2=O)cc1 (configuration not stated),outcome,[4],inactive
same,outcome,[5],inactive
NC(=O)c1ncn(C2OC(CO)C(O)C2O)n1 (configuration not stated),outcome,[4],inactive
same,outcome,[5],inactive
CN1Cc2c(N)cccc2C(c2ccccc2)C1 (configuration not stated),outcome,[4],inactive
same,outcome,[5],inactive
CC1=C(/C=C/C(C)=C/C=C/C(C)=C/C=C/C=C(C)/C=C/C=C(C)/C=C/C2=C(C)CCCC2(C)C)C(C)(C)CCC1,outcome,[4],inactive
same,outcome,[5],inactive
C[C@@H]1CCC2[C@@H](C)[C@@H](O)O[C@@H]3O[C@@]4(C)CC[C@@H]1[C@@]23OO4 (some centres not stated),outcome,[4],inactive
same,outcome,[5],inactive
CCOc1ccc2c(c1)C(C)=CC(C)(C)N2,outcome,[4],inactive
same,Potency,[1],inactive
same,outcome,[5],inactive
same,Potency,[2],inactive
same,outcome,[3],inactive
O=C(O)CCC(=O)C(=O)O,Potency,[1],inactive
same,Potency,[2],inactive
same,outcome,[3],inactive
CC[N+](C)(C)Cc1ccccc1Br,outcome,[6],inactive
CCC(=O)NCCC1CCc2ccc3c(c21)CCO3 (configuration not stated),outcome,[4],inactive
same,outcome,[5],inactive
Cc1ccccc1,Potency,[1],inactive
same,Potency,[2],inactive
same,outcome,[3],inactive
CN=C(NC#N)Nc1ccc(C2=NNC(=O)C[C@@H]2C)cc1,activation,[7],1.72%
same,outcome,[8],inactive
same,outcome,[9],inactive
same,outcome,[10],inactive
same,outcome,[6],inactive
CC1=C(/C=C/C(C)=C/C=C/C(C)=C/C=C/C=C(C)/C=C/C=C(C)/C=C/C2=C(C)C(=O)CCC2(C)C)C(C)(C)CCC1=O,outcome,[4],inactive
same,outcome,[5],inactive
CCCCCCCC(=O)O,Potency,[1],inactive
same,Potency,[2],inactive
same,outcome,[3],inactive
CC1=C2[C@@H]([C@H](C)CC[C@H]2/C=C(\C)C(=O)O)[C@H](O)C1,Potency,[1],inactive
same,Potency,[2],inactive
same,outcome,[3],inactive
COc1ccc(CCNC[C@H](O)c2ccc(O)cc2)cc1OC,outcome,[8],inactive
same,outcome,[6],inactive
CC(O)CO (configuration not stated),Potency,[1],inactive
same,Potency,[2],inactive
same,outcome,[3],inactive
CC(C)(C)NC(=O)[C@@H]1C[C@@H]2CCCC[C@@H]2CN1C[C@@H](O)[C@H](Cc1ccccc1)NC(=O)[C@H](CC(N)=O)NC(=O)c1ccc2ccccc2n1,Potency,[2],50.1 µM (active)
O=CCCCC=O,Potency,[1],15.8 µM (active)
same,Potency,[2],inactive
C=CCSSSCC=C,outcome,[4],inactive
same,outcome,[5],inactive
Cc1onc(-c2ccccc2)c1C(=O)N[C@@H]1C(=O)N2[C@@H]1SC(C)(C)[C@@H]2C(=O)O,activation,[7],-2.15%
Nc1c(Br)cc(Br)cc1CNC1CCC(O)CC1 (configuration not stated),outcome,[4],inactive
same,outcome,[5],inactive
CC(C)=O,Potency,[1],inactive
same,Potency,[2],inactive
same,outcome,[3],inactive
Oc1cc(O)c2c(c1)OC(c1ccc(O)c(O)c1)C(O)C2 (configuration not stated),outcome,[4],inactive
same,outcome,[5],inactive
IC(I)I,Potency,[1],inactive
same,Potency,[2],inactive
same,outcome,[3],inactive
CCOC(C)=O,Potency,[1],inactive
same,Potency,[2],inactive
same,outcome,[3],inactive
CCCCCCCC/C=C\CCCCCCCC(=O)O,Potency,[1],inactive
same,Potency,[2],inactive
CC1=C(/C=C/C(C)=C/C=C/C(C)=C/CO)C(C)(C)CCC1,outcome,[4],inactive
same,outcome,[5],inactive

# — PubChem BioAssay (NCATS)
